Results: PubChem BioAssay AID2825 (Sanford-Burnham Center for Chemical Genomics, 2010)
About 1,300 (0.39%) of roughly 330,000 compounds were called active. Only a selection was taken, and actives are over-represented in it overall. Unmarked numbers belong to inactive results.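 Rule for the calls: active = inhibition of 50% or more; inactive = inhibition below 50%.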

Experiment: blockers of yeast NLRP3/ASC/caspase-1 reporter – luminescence, uHTS, primary screen (AID 2825);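 note: plate controls were induced DMSO wells for no effect and uninduced yeast grown without galactose for full effect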
Settings: Yeast reconstituted NLRP3/ASC/caspase-1, beta-gal luminescence, 24 h; at 10 µM; active compounds read high
Work on `COc1ccc(C(=O)c2c(C)c(CCC#N)n3ccccc23)c(OC)c1` yielded an inhibition of 3.12%. Compound `CN(c1ccccc1)S(=O)(=O)c1ccc2[nH]c(=O)[nH]c2c1` has an inhibition of 25.4%. Compound `CCCn1nc(C(=O)N2CCCc3ccccc32)c2ccccc2c1=O` has an inhibition of 12.6%. `COc1ccc(Cc2nnc(N/N=C/c3ccccc3O)[nH]c2=O)cc1OC` gave an inhibition of 9.67%. Work on `COc1cc(C(=O)OCc2cc(=O)n3ccsc3n2)ccc1OC(C)C` yielded an inhibition of 16.3%. `O=C1Nc2ccccc2/C1=C/c1ccnc2ccccc12` showed an inhibition of 17.6%. `Cn1c(=NC(=O)c2cnccn2)sc2ccccc21` showed an inhibition of 25.1%. `O=C(Cc1ccc(S(=O)(=O)N2CCCC2)s1)NC1CCCCCC1` showed an inhibition of 7.38%. With `CCOc1ccc(N(C(=O)c2snc(C(N)=O)c2N)C(C(=O)NCC2CCCO2)c2c[nH]c3ccccc23)cc1` (stereo not drawn) the inhibition was 10.6%. With `Cn1c(=O)c(C(=O)Nc2ncccn2)c(O)c2ccccc21` the inhibition was 50.1% (active). `COc1ccc2[nH]c(C(=O)Nc3ccccc3Cl)cc2c1` gave an inhibition of -3.34%. For `O=C(COc1ccccc1F)Nc1nc(-c2ccccn2)cs1`, the inhibition was 52.9% (active). Work on `CCCn1c(SCC(=O)Nc2ccc(C)c(S(=O)(=O)N3CCOCC3)c2)n[nH]c1=O` yielded an inhibition of 4.23%. `Cc1onc(-c2ccccc2Cl)c1C(=O)OCc1nnc(-c2ccccc2)o1` gave an inhibition of 27.8%. In the case of `CC(CCc1ccc(O)cc1)NCc1ccc(Cl)cc1Cl` (stereo not drawn), the inhibition is reported as 21.7%. `O=S(=O)(N1CCOCC1)N1CCN(c2ccccc2F)CC1` gave an inhibition of 7.74%. For `CC(C)C(=O)Nc1ccc2c(c1)oc1ccccc12`, the inhibition was 56.7% (active). For `O=C(Nc1ccc(Oc2ccccc2)cc1)c1ccco1`, the inhibition was 50.8% (active). With `COC(=O)CN1C(=O)[C@H]2[C@@H](/C=C/c3ccccc3)N3C(=O)CN(CC4CC4)C(=O)[C@@]3(Cc3ccccc3)[C@H]2C1=O` the inhibition was 1.91%. Compound `COc1cc(NC(=O)c2cc([N+](=O)[O-])ccc2Br)ccc1NC(=O)c1ccco1` has an inhibition of 20.7%. Work on `O=C(c1ccco1)N1CCN(C(=O)c2cc(-c3ccccc3F)no2)CC1` yielded an inhibition of -3.69%. For `O=C(COC(=O)c1ccccc1SCC(=O)N1CCCC1)Nc1ccccc1OC(F)F`, the inhibition was 19.4%. Compound `CCCn1c(=O)c(C(=O)Nc2cc(C)ccn2)c(O)c2ccccc21` has an inhibition of 18.1%. Compound `O=C(CSc1nnc(-c2ccccc2O)o1)NC1CCCCC1` has an inhibition of 35.2%. Compound `COc1ccc(-c2oc(/N=C/N3CCCC3)c(C#N)c2-c2ccc(OC)cc2)cc1` has an inhibition of 15.6%. With `CC1CCN(Cc2nc3c(c(=O)n(C)c(=O)n3C)n2CCc2ccccc2)CC1` the inhibition was 21.2%. In the case of `Cc1c(Cl)c([N+](=O)[O-])nn1CCCC(=O)NC(C)c1ccccc1` (stereo not drawn), the inhibition is reported as 7.95%. For `CCCC(=O)N=c1sc2cccc(F)c2n1C`, the inhibition was 35.5%. For `Cc1cccc(NC(=S)NC(=O)c2ccc(Br)o2)c1`, the inhibition was 57.6% (active). Compound `COCCN(C(=O)CC1CCCCC1)c1c(N)n(CC(C)C)c(=O)[nH]c1=O` has an inhibition of 6.27%. In the case of `Cc1c(C(=O)N2CCCc3ccccc32)oc2ccccc12`, the inhibition is reported as 51.5% (active). With `O=C1CSC(=S)N1c1ccc(O)cc1` the inhibition was 81.7% (active). In the case of `Fc1ccccc1-c1cc2cc3c(cc2cn1)OCO3`, the inhibition is reported as 57.2% (active). Compound `CCNC(=O)c1cccc(NC(=O)C2CC(=O)N(CCc3ccccc3)C2)c1` (stereo not drawn) has an inhibition of 0.384%. `CC(Oc1ccc2c(-c3ccccc3)cc(=O)oc2c1)C(=O)NC(Cc1c[nH]c2ccccc12)C(=O)O` (stereo not drawn) showed an inhibition of 18.5%. Compound `CC(C)c1ccc(N2CC(C(=O)Nc3nccs3)CC2=O)cc1` (stereo not drawn) has an inhibition of 9.7%. Work on `O=C(CN1C(=O)/C(=C\c2ccc(C(F)(F)F)cc2)Sc2ccccc21)NCc1ccco1` yielded an inhibition of -3.88%. `Cn1c2ccccc2c2c(C(=O)N3CCN(c4ccc(F)cc4)CC3)cn(C3CCCC3)c(=O)c21` gave an inhibition of 15.6%. Compound `CC(C)C(=O)Nc1ccc2oc(=O)ccc2c1` has an inhibition of -3.79%. With `O=C(COc1coc(CN2CCN(c3ccccc3)CC2)cc1=O)Nc1ccccc1F` the inhibition was 11.8%. With `CC(C)(c1ccccc1)c1ccc(OCCN2CCCC2)cc1` the inhibition was 31.2%. In the case of `O=C(Nc1ccccc1)c1cc2ccccc2[nH]1`, the inhibition is reported as 58.5% (active). In the case of `CS(=O)(=O)N(Cc1nc2sc3c(c2c(=O)[nH]1)CCCC3)C1CCCCC1`, the inhibition is reported as 19.1%. For `Cc1ccc(-c2cn(S(=O)(=O)c3cccc([N+](=O)[O-])c3)nc2N)cc1`, the inhibition was -10.8%. `Cc1snc(SCc2c(F)cccc2Cl)c1C#N` gave an inhibition of 18.9%. `COc1ccc(S(=O)(=O)N2CCOC23CCN(S(=O)(=O)c2ccc([N+](=O)[O-])cc2)CC3)cc1` gave an inhibition of 23.5%. Compound `Cc1ccccc1N1CCN(S(=O)(=O)c2ccc3ccccc3c2)CC1` has an inhibition of 2.32%. `CC(C(=O)N=Nc1c(O)n(C)c2ccc(Br)cc12)n1cnc2ccccc2c1=O` (stereo not drawn) showed an inhibition of 7.45%. In the case of `COc1cc(N2C(=O)CSC2=S)cc(OC)c1OC`, the inhibition is reported as 58.3% (active). For `Cc1ccc2cccc(S(=O)(=O)N3CCN(c4ccccc4F)CC3)c2n1`, the inhibition was 50.5% (active). Work on `CCOC(=O)C1=C(C)NC(C)=C(C(=O)OCC)C1C1=COCCO1` yielded an inhibition of 22.7%. With `CN(C(=O)c1ccccn1)c1nnc(-c2ccccn2)s1` the inhibition was 9.46%. `O=C(CCNC(=O)c1ccccc1)NN=Cc1ccc(Br)o1` showed an inhibition of 20.8%. `Cc1nn(Cc2ccccc2)c(C)c1C(=O)N1CCN(CC(=O)Nc2ccccc2Cl)CC1` gave an inhibition of 14.5%. With `CN(Cc1nc2ccccc2s1)C(=O)c1ccc(F)cc1` the inhibition was 14.9%. Work on `O=C(COC(=O)c1cc[n+]([O-])cc1)Nc1ccc(Cl)c(C(F)(F)F)c1` yielded an inhibition of -2.4%. Compound `CCOc1ccc(-n2c(SCC(=O)OC)nc3sc4c(c3c2=O)CCN(C)C4)cc1` has an inhibition of -6.96%. For `Cc1cc(C)nc(NC(=O)Nc2ccccc2C(F)(F)F)n1`, the inhibition was 54.9% (active). Work on `S=C(Nc1cccc(Cl)c1)Nc1ccc2c(c1)OCCO2` yielded an inhibition of 15%. `CN(C)S(=O)(=O)Oc1ccccc1C(=O)Nc1ccccc1Cl` gave an inhibition of -4.11%. With `Cc1onc(-c2c(Cl)cccc2Cl)c1C(=O)c1c[nH]c(C(=O)NC2CC2)c1` the inhibition was 12.6%. In the case of `COc1cccc(/C=N/Nc2cc(C)nc(-c3ccccc3O)n2)c1O`, the inhibition is reported as 54.1% (active). Compound `CCCCC(=O)Nc1ccccc1N1CCN(c2ccc(F)cc2)CC1` has an inhibition of 17.7%.
